# Key:
# Assay in all cases: PBM binding z-score (relative to random genomic background probes); higher = stronger binding; sequences stand for … in GC…GCGATTGACAGCGTAGAATGAAGG
# [1] = test system: RARb homodimer (NR concentration 270 nM)
# Outline: (§1)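 Scanned fluorescence from custom Agilent 4×180K protein-binding microarrays was regression-normalized. Binding z-scores use random background probes as reference. Ligand-free nuclear receptor dimers were incubated on the arrays for 1 h and detected with antibodies against each partner (one per run).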
# [2] = test system: RARg:RXRa (NR concentration 270 nM, RXRa partner concentration 90 nM)
# Outline: as §1
# [3] = test system: RARg homodimer (NR concentration 270 nM)
# Outline: as §1
# [4] = test system: RXRa DBDmut IVT, anti-RXR (DBD mutation: RXRa K156A/R161A, NR concentration 90 nM)
# Outline: as §1
# [5] = test system: RXRa homodimer (NR concentration 180 nM)
# Outline: as §1
# [6] = test system: THRa:RXRa (NR concentration 90 nM, RXRa partner concentration 90 nM)
# Outline: as §1
# [7] = test system: THRa homodimer (NR concentration 90 nM)
# Outline: as §1
# [8] = test system: VDR homodimer (NR concentration 270 nM)
# Outline: as §1
Sequence,PBM binding z-score [1],PBM binding z-score [2],PBM binding z-score [3],PBM binding z-score [4],PBM binding z-score [5],PBM binding z-score [6],PBM binding z-score [7],PBM binding z-score [8]
CCTGCTAGGTCAATGGTCAGCAAAAGCAGCTCGC,2.84,3.57,4.83,1.78,2.47,2.16,0.37,0.312
GGCACGAGGGCAAAGTTGATAGCATCTGTCGACG,1.26,2.26,1.99,2.39,2.19,1.33,-0.552,1.29
CAAACTAGGTCAAGGACAGTGAATCTCCGCACGC,3.29,3.69,4.39,1.7,2.79,3.27,2.33,0.901
GATACAGGCTCAGCTAGAGGCCAGAGTATGGAAA,-0.469,-0.109,-0.0931,-0.906,-0.529,-1.13,-0.801,-0.924
ACTATTAGTTGAGACGAGGGGAACCGATAGGTTG,-0.242,0.21,0.42,0.612,0.177,1.13,-0.473,0.00117
ATCTCTAGGTAAAGTTCAGTGAGAGATCGATAGA,2.43,1.84,2.47,1.21,1.06,1,0.0803,1.28
CCTAGTTGGTCAGCAGGTCACACACCGGATATGA,3.43,3.52,3.44,0.217,3.16,2.77,1.35,1.05
CCAACTGGGCCACGAAAGGTCATTGATTCAGTGA,4.65,4.7,4.65,0.781,5.13,3.69,0.917,2.32
CCTATTAGTTGACCATAAGGGGAACCGAAGCTCG,0.9,0.438,0.565,0.467,0.236,0.633,0.694,0.895
CGTCCAAGGACAAAGGTCAGTGAAGAGATGACGG,4.61,5.3,4.95,1.31,4.03,4,1.15,0.88
CCGATTGGGGCATAAGGTTACCATAAGCCAGCCC,1.76,1.79,1.12,0.0114,1.14,2.16,1.14,-0.374
TCGGACAGGTGAAGGTAACTCAGGTACGCAGTCG,1.08,0.664,1.17,0.768,0.653,1.33,0.486,0.395
TTATATAGGTAAAGGTGAAAGTCGAACGATATGA,1.64,1.68,1.27,-0.41,2.15,1.44,-0.395,-0.389
CGTACTGGGCCAAAAAGGTCATTGATGCCGATAA,4.63,4.76,4.11,1.07,4.86,3.15,0.617,2.61
ACTAGTTGGTCAGCTGAGGTGACACACAATTCGG,1.74,1.34,1.29,-0.108,0.902,4.41,2.03,0.149
TCATATAGGTAAATGCTAGGTGTAAGTCCGATCT,-0.036,0.43,0.124,1.47,0.608,0.0134,0.0913,0.144
AGAATGACGTTATTAAGATCAGGGAATTGCGGTC,-0.448,-0.146,0.0594,-0.095,-0.18,-0.42,-0.892,-0.318
ATCTCTAGGTAACCAAGTTCAGTGGATGCCGAAC,1.38,0.761,0.959,0.576,0.536,1.46,0.709,2.45
CTCGAAAGGTCGTGCTCAGGTGAGTAAACCAAAC,2.84,5.23,4.05,1.99,4.99,4.08,0.933,0.941
ACTATTAGTTGAGACGATGGCAACCGATAGGTTG,-0.57,0.459,0.26,0.0509,0.0596,-0.111,-0.705,0.236
TGTCAAAGTTCAAAGCTAACGTAAGTATCCACAC,3.48,5.47,5.72,4.37,4.59,1.76,-0.21,3.56
TAGCCTAGGTCATGCGGGCCATTATAGTGTCGGC,3.04,4.02,4.28,1.05,3.23,3.16,1.17,1.49
GGAAGGAGGGCATTCGAGTTGATAGCATGGCGAT,1.15,0.897,1.34,1.47,0.679,2.83,0.445,2.01
AGAATGAGCTTATTAAGATCAGGGAATTGCGGTC,-0.66,-0.341,-0.0554,-0.496,-0.0846,-0.273,-0.456,-0.554
CCTAGCAGGCCAATCTGGGTCCCTCAAGGCTTGA,-0.121,-0.601,-0.841,-0.491,-0.782,0.746,-0.658,-0.612
CCTACTGTGCCACGAAAGGTCATTGATTCAGTGA,4.67,4.41,3.73,1.43,4.76,3.46,1.67,2.34
CCGGCTAGGTCAATGGTCAGCTAAAGCAGCTCGC,3.19,3.59,4.45,1.33,2.4,2.16,0.768,0.413
AATCAAAGTTCATCTAGGTAACGTAAGATATGCT,3.95,5.18,5.7,4.69,4.44,3.23,0.0393,4.45
